From PubChem BioAssay (NCI)
About 83,000 compounds went through this panel and 20% of them were active in at least one assay; those are over-represented in the sample as a whole.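 Note: values are percent growth. 100 is the growth of untreated cells, values between 100 and 0 indicate rising inhibition; between -100 and 0 indicates cell death.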 Calls of active or inactive are those of the source. How the source made its calls: active means growth percent below 10; inactive means the rest.

Tests used:
Assay in all cases: NCI-60 one-dose screen, 48 h (100 = growth as untreated, 0 = no growth, -100 = all killed)
Conditions in all cases: 10 µM unless noted
[1] = system: SK-MEL-2 melanoma
[2] = system: EKVX NSCLC
[3] = system: SN12C renal
[4] = system: UO-31 renal
[5] = system: TK-10 renal
[6] = system: ACHN renal
[7] = system: CAKI-1 renal
[8] = system: A498 renal
[9] = system: CCRF-CEM leukemia
[10] = system: MOLT-4 leukemia
[11] = system: SR leukemia
[12] = system: RPMI-8226 leukemia
[13] = system: OVCAR-8 ovarian
[14] = system: OVCAR-5 ovarian
[15] = system: OVCAR-4 ovarian
[16] = system: SK-OV-3 ovarian
[17] = system: IGROV1 ovarian
[18] = system: OVCAR-3 ovarian
[19] = system: HS 578T breast
[20] = system: NCI/ADR-RES ovarian

Measured: growth

COc1ccccc1NCc1cccn1Cc1ccc(F)cc1
inactive: [1] 106% | [2] 98% | [3] 97.5% | [4] 75.6% | [5] 91.3% | [6] 93.3% | [7] 94% | [8] 85.9% | [9] 91.8% | [10] 94% | [11] 100% | [12] 95.2% | [13] 103% | [14] 95.7% | [15] 96.9% | [16] 116% | [17] 88.8% | [18] 112% | [19] 105% | [20] 93.7%

O=S(=O)(NCCCNc1nccc(-n2cnc3ccccc32)n1)c1ccc(C(F)(F)F)cc1
inactive: [1] 97.8% | [2] 75.1% | [3] 85.9% | [4] 60.7% | [5] 95.7% | [6] 87.1% | [7] 60.5% | [8] 72.1% | [9] 70.9% | [10] 67% | [11] 75.4% | [12] 69.7% | [13] 82.5% | [14] 96.3% | [15] 66.7% | [16] 92.5% | [17] 98.1% | [18] 96.8% | [19] 78.3% | [20] 81.1%

Nc1cc(-c2c[nH]c3ccc(Br)cc23)nc2cc(-c3c[nH]c4ccc(Br)cc34)nn12
inactive: [2] 31.7% | [3] 26.8% | [4] 41.3% | [5] 35.7% | [7] 21.1% | [12] 15.9% | [13] 24.5% | [15] 40.8% | [16] 116% | [17] 22.2% | [18] 22.6% | [19] 54.4% | [20] 35.5%
active: [1] -43.7% | [6] 7.87% | [8] 7.08% | [9] 7.39% | [10] -3.94% | [11] -1.79% | [14] 7.96%

O=C(CNc1nc(-c2cccc([N+](=O)[O-])c2)cs1)Nc1cccc(Cl)c1
inactive: [1] 107% | [2] 89.2% | [3] 99.4% | [4] 80.5% | [5] 149% | [6] 101% | [7] 106% | [8] 93% | [9] 103% | [10] 101% | [11] 94.9% | [12] 98% | [13] 101% | [14] 105% | [15] 102% | [16] 107% | [17] 102% | [18] 116% | [19] 110% | [20] 105%

N#Cc1c(NC(=O)c2cccc(C(F)(F)F)c2F)sc2c1CCC(=O)C2
active: [1] 5.28% | [2] 5.47% | [3] 7.61% | [4] -99.7% | [6] -95.5% | [7] -83.5% | [8] -8.37% | [9] 7.8% | [10] -0.731% | [11] 0.648% | [12] -24.6% | [14] -6.14% | [15] -36.3% | [16] 5.3% | [17] -0.691% | [18] -40.5% | [19] -17% | [20] -3.6%
inactive: [5] 24.1% | [13] 11.7%

O=c1[nH]c2ccccc2cc1CSc1ccccc1Nc1nccc(-c2ccc(Cl)cc2)n1
inactive: [1] 113% | [2] 88.6% | [3] 94.9% | [4] 83.3% | [5] 115% | [6] 81.5% | [7] 80.6% | [8] 85.5% | [9] 101% | [10] 100% | [11] 99.2% | [12] 94.5% | [13] 96.9% | [14] 110% | [15] 86.2% | [16] 112% | [17] 89.6% | [18] 101% | [19] 88.6% | [20] 95.1%

CC(=O)N1C(=S)NC(=O)C1CC(C)C (stereo not given)
inactive: [1] 102% | [2] 102% | [3] 101% | [4] 93.2% | [5] 100% | [6] 105% | [7] 96.3% | [8] 109% | [9] 103% | [10] 105% | [11] 101% | [12] 99% | [13] 103% | [14] 100% | [15] 99.5% | [16] 101% | [17] 104% | [18] 118% | [19] 110% | [20] 105%

COc1cc(-c2ccc3ncnc(NCc4ccccc4)c3c2)cnc1OC
active: [2] 6.53% | [5] -11.7% | [7] 6.95% | [8] -48.8% | [17] -31.8%
inactive: [1] 76.5% | [3] 27.2% | [4] 17.7% | [6] 19.9% | [9] 54.8% | [10] 32.1% | [11] 62.1% | [12] 34.5% | [13] 70.7% | [14] 28.9% | [15] 65.3% | [16] 43.2% | [18] 43.4% | [19] 20% | [20] 68.3%

CCCCCc1ccc(S(=O)(=O)Nc2cc(-c3csc(NC(=O)CN4CCN(C)CC4)n3)ccc2OC)cc1
inactive: [1] 73.6% | [2] 63.4% | [3] 11.8% | [5] 103% | [8] 75.2% | [13] 50.8% | [14] 62.4% | [15] 41.8% | [16] 73.4% | [17] 14.2% | [20] 41.9%
active: [4] -92.7% | [6] 3.55% | [7] -15.5% | [9] 2.18% | [10] -5.31% | [11] -20.3% | [12] -27% | [18] -19.4% | [19] -30.3%

CC1(C)NCCC[C@]2(C)[C@H]3C/C(=N\O)C4[C@@H]5C[C@@](C)(CO)CC[C@]5(C)CC[C@@]4(C)[C@]3(C)CC[C@@H]12 (stereo not given in full)
inactive: [1] 101% | [2] 108% | [3] 94.1% | [4] 90.2% | [5] 107% | [6] 101% | [7] 85.8% | [8] 96.1% | [9] 91.9% | [10] 80.5% | [11] 81.2% | [12] 111% | [13] 98.4% | [14] 104% | [15] 99.4% | [16] 107% | [17] 96.5% | [18] 109% | [19] 98.6% | [20] 98.1%

CCO/C=N/C1=C(C#N)C(c2ccc(F)cc2)c2sc3c(C)cccc3c2O1 (stereo not given)
inactive: [1] 42.7% | [2] 44.6% | [3] 17.3% | [4] 27.9% | [5] 66.4% | [6] 23.1% | [7] 28.4% | [9] 21.1% | [10] 23.1% | [11] 17.3% | [12] 12.8% | [13] 23.9% | [14] 25.6% | [15] 51% | [16] 66.6% | [17] 18.7% | [19] 24.6% | [20] 12.1%
active: [8] -0.888% | [18] -6.49%

COc1ccc(-c2nn(-c3ccc(S(C)(=O)=O)cc3)cc2/C=N/O)cc1
inactive: [1] 109% | [2] 104% | [3] 98.9% | [4] 97% | [5] 124% | [6] 95.3% | [7] 111% | [8] 116% | [9] 99.6% | [10] 103% | [11] 107% | [12] 102% | [13] 101% | [14] 101% | [15] 113% | [16] 108% | [17] 106% | [18] 122% | [19] 108% | [20] 107%

C=C1CC[C@@H]2[C@](C)(CO)[C@H](O)CC[C@@]2(C)[C@@H]1C/C(O)=C1\CCOC1=O
inactive: [1] 103% | [2] 102% | [3] 86.8% | [4] 99.4% | [5] 114% | [6] 101% | [7] 101% | [8] 94.4% | [9] 60.2% | [10] 104% | [11] 83.6% | [12] 83.8% | [13] 98.5% | [14] 120% | [15] 94.7% | [16] 113% | [17] 107% | [18] 93.2% | [19] 92.3% | [20] 98%

COc1cccc(N2CCN(c3ncnc4c3[nH]c3ccc(F)cc34)C[C@H]2C)c1
inactive: [1] 55% | [2] 50.9% | [3] 71.5% | [4] 31.6% | [5] 95% | [6] 63.2% | [7] 42.9% | [8] 37% | [9] 33.3% | [11] 46.4% | [12] 19.2% | [13] 22% | [14] 91.4% | [15] 28% | [16] 68% | [17] 59.5% | [18] 69.4% | [19] 72.9% | [20] 17%
active: [10] 6.42%

O=C1[C@H]2Cc3c([nH]c4ccccc34)[C@@H](c3c(Cl)cccc3Cl)N2C(=O)CN1C1CCN(CC2CCCCC2)CC1
inactive: [1] 111% | [2] 88.2% | [3] 87.8% | [4] 62.6% | [5] 142% | [6] 84.1% | [7] 81.9% | [8] 87.2% | [9] 47.2% | [10] 54.6% | [12] 66.2% | [13] 99.6% | [14] 97.8% | [15] 101% | [16] 109% | [17] 53.2% | [18] 67.9% | [19] 73.5% | [20] 91.8%
active: [11] -0.0364%

O=C1CCCC2=C1C(c1c[nH]c3ccc(Br)cc13)Cc1cc(Br)ccc1N2 (stereo not given)
active: [9] 6.67%
inactive: [1] 25.3% | [2] 41.9% | [3] 34.5% | [4] 36.3% | [5] 94.8% | [6] 36.2% | [7] 24.7% | [8] 13.5% | [10] 21.5% | [11] 33.3% | [12] 25.1% | [13] 55.3% | [14] 66.2% | [15] 101% | [16] 44.7% | [17] 24.1% | [18] 27.2% | [19] 20.2% | [20] 21.4%
